One may read the % inhibition as the change of the read-out against control, counted positive when it falls.

Experimental findings from ChEMBL document CHEMBL1857833, “Screening and optimization of specific chemical series against human African Trypanosomiasis (HAT)” are described below.

In all, about 4,400 compounds went through this assay and about 390 (8.9%) showed an effect of 50% or more. The full list was thinned out, with strong results kept by preference.

The test system of the experiment is Trypanosoma brucei. In words: DNDI: Inhibition of Human African Trypanosomiasis, SBRI 427, in vitro at 2 ug.mL-1. It counts as functional.
Turning to `COc1ccc(-c2nc(CNC3CCN(Cc4ccccc4)C3)co2)cc1` (stereo not given), the “% inhibition” value came out at 12%.

Turning to `Cc1ccc(/C(=N/O)N2CCCC2)c(OCc2ccccc2C)n1`, the “% inhibition” value was determined as 10%.

For the compound `Cc1ccc(/C(=N/O)N2CCCC2)c(Oc2ccc3ccccc3c2)n1`, the “% inhibition” value was determined as 25%.

On to `O/N=C(\NCC1CCCO1)c1ccc(Oc2ccc(Cl)cc2)nc1` (stereo not given), for which the “% inhibition” value is recorded as 47%.

For `CC1CCC(N/C(=N\O)c2ccnc(Oc3cccc4cnccc34)c2)CC1` (stereo not given), the “% inhibition” value is recorded as 10%.

`Clc1ccccc1-c1nc(CNC(Cc2ccccc2)c2ccccc2)co1` (stereo not given): the “% inhibition” value is reported as -20%.

For the compound `COc1cc(C)ccc1Oc1nc(C)ccc1/C(=N/O)N1C(C)C=CC1C` (stereo not given), the “% inhibition” value came to -2%.

With `COc1cccc(Oc2ccc(/C(=N/O)NC3CCCCC3)cn2)c1`, the “% inhibition” value is on record as 98%.

Take `COc1ccc(-c2nc(CNCC3CCCCC3)co2)cc1`: the “% inhibition” value was 10%.

Regarding `COc1cc(-c2nc(CNCc3cccc4ccccc34)co2)cc(OC)c1OC`, the “% inhibition” value is reported as 0%.

Regarding `Cc1cccc(N2CCN(Cc3coc(-c4ccc(Br)cc4)n3)CC2C)c1` (stereo not given), the “% inhibition” value came to 15%.

Take `COc1ccc(CNCc2coc(-c3ccccc3C)n2)c(OC)c1`: the “% inhibition” value is 5%.

Consider `Cc1ccc(Oc2ncccc2/C(=N/O)NCc2ccccc2)cc1`, for which the “% inhibition” value is reported as 12%.

Turning to `Cc1cc(Oc2ccc(/C(=N/O)N(C)Cc3cccnc3)cn2)cc(C(C)C)c1`, the “% inhibition” value amounted to 12%.

In the case of `Cc1cccc(-c2nc(CN(C)CC#N)co2)c1`, the “% inhibition” value came out at 4%.

`CC1CCCCN1CCCNCc1coc(-c2ccc(F)cc2)n1` (stereo not given): the “% inhibition” value was found to be 72%.

Consider `Cc1ccc(/C(=N/O)N2C(C)CCC2C)c(OCc2ccccc2C)n1` (stereo not given), for which the “% inhibition” value is listed as 21%.

As for `COc1ccc(Oc2ncccc2/C(=N/O)NCc2cc(F)cc(F)c2)cc1`, the “% inhibition” value worked out at 39%.

Consider `Cc1cccc(CNCc2coc(-c3ccccc3Br)n2)c1`, for which the “% inhibition” value came out at -1%.

As for `COc1ccc(-c2nc(CNc3cc(C(C)(C)C)nn3C)co2)cc1`, the “% inhibition” value is 7%.

In the case of `COc1ccc(-c2nc(CNCc3ccc(C(C)(C)C)cc3)co2)cc1`, the “% inhibition” value was determined as 4%.

Consider `O/N=C(/c1cccnc1Oc1ccc(F)cc1Cl)N1CCCc2ccccc21`, for which the “% inhibition” value stood at 100%.

`O/N=C(\NCc1ccncc1)c1ccc(Oc2ccc(Cl)cc2)nc1`: the “% inhibition” value stood at -11%.

On to `CCN(Cc1coc(-c2ccccc2Cl)n1)c1ccc(C)cc1`, for which the “% inhibition” value was -3%.

As for `Cc1cc(NCc2coc(-c3ccc(Cl)cc3Cl)n2)n(-c2ccccc2)n1`, the “% inhibition” value is reported as -4%.

Consider `Cc1ccc(/C(=N/O)NC(C)C)c(Oc2ccc(F)c(F)c2)n1`, for which the “% inhibition” value turned out to be 4%.

Consider `CC1CC(C)CN(/C(=N\O)c2cccnc2Oc2ccccc2)C1` (stereo not given), for which the “% inhibition” value is listed as 10%.

With `COc1ccccc1CN/C(=N\O)c1cccnc1Oc1ccc(C(C)C)cc1`, the “% inhibition” value is -4%.

For `O/N=C(\NC1CCCCC1)c1ccc(Oc2c(F)c(F)cc(F)c2F)nc1`, the “% inhibition” value turned out to be 100%.

Take `COc1cc(C)ccc1Oc1ncccc1/C(=N/O)NCc1ccccn1`: the “% inhibition” value is recorded as -7%.

As for `Cc1cc(C)cc(CN/C(=N\O)c2cccnc2OCC(C)(C)C)c1`, the “% inhibition” value is given as -8%.

Consider `CC1CCC(C)N1/C(=N\O)c1cccnc1OCC(C)(C)C` (stereo not given), for which the “% inhibition” value stood at 93%.

`COc1ccc(Oc2ncccc2/C(=N/O)NC(C)C)cc1`: the “% inhibition” value was 4%.

For the compound `COCCN/C(=N\O)c1cccnc1Oc1ccc(C(C)C)cc1`, the “% inhibition” value was 97%.

With `CCc1ccc(Oc2ccc(/C(=N/O)NC3CC3)cn2)cc1`, the “% inhibition” value is 8%.

As for `CC1CCN(/C(=N\O)c2ccc(Oc3ccc(Cl)cc3)nc2)CC1`, the “% inhibition” value stood at 26%.

With `CCOC(=O)C1CCN(Cc2coc(-c3cccc(OC)c3)n2)CC1`, the “% inhibition” value is 37%.

`CCOc1ccc(-c2nc(CNc3ccc(OC)cc3)co2)cc1`: the “% inhibition” value was -21%.

For the compound `N/C(=N\O)c1ccnc(Oc2cccc3c2CCCC3)c1`, the “% inhibition” value is 7%.

On to `Cc1cc(C)cc(Oc2ccc(/C(=N/O)NCC3CCCO3)cn2)c1` (stereo not given), for which the “% inhibition” value was -3%.

Turning to `O/N=C(\NCc1c(F)cccc1F)c1ccc(Oc2cccc3c2CCCC3)nc1`, the “% inhibition” value was 15%.

Regarding `Cc1ccc(/C(=N/O)N2CCCN(C)CC2)c(Oc2cc(Cl)ccc2Cl)n1`, the “% inhibition” value came out at 55%.

In the case of `O/N=C(\NCC1CCCCC1)c1cccnc1Oc1ccc(-n2cncn2)cc1`, the “% inhibition” value came out at 90%.

`Cc1ccc(Oc2ncccc2/C(=N/O)N2CCCC2)c2c1CCC2`: the “% inhibition” value was -1%.

Turning to `CCCN/C(=N\O)c1cccnc1Oc1ccccc1`, the “% inhibition” value was 8%.

For the compound `Clc1ccc(-c2nc(CNC3CCN(Cc4ccccc4)CC3)co2)c(Cl)c1`, the “% inhibition” value is 74%.

As for `COc1cc(-c2nc(CNC[C@@H]3CC[C@H]4C[C@@H]3C4(C)C)co2)cc(OC)c1OC`, the “% inhibition” value came out at 11%.

For `CC1CCN(/C(=N\O)c2ccnc(Oc3ccc(F)c(F)c3)c2)CC1`, the “% inhibition” value is given as 41%.

For `CCN(CC)c1cccc(Oc2ncccc2/C(=N/O)N2CCCC2)c1`, the “% inhibition” value is -7%.

With `CCC(CC)N/C(=N\O)c1ccc(C)nc1Oc1cc(C)cc(C(C)C)c1`, the “% inhibition” value is given as 15%.

With `Cc1cc(C)cc(Oc2ccc(/C(=N/O)NCC3CC3)cn2)c1`, the “% inhibition” value stood at 99%.

Consider `CN(Cc1ccco1)/C(=N\O)c1cccnc1OCc1ccccc1F`, for which the “% inhibition” value is recorded as 5%.

With `CC(C)(C)c1ccc(-c2nc(CNC3CCN(Cc4ccccc4)C3)co2)cc1` (stereo not given), the “% inhibition” value was found to be 55%.

Turning to `Cc1ccc(C(C)C)c(Oc2cc(/C(=N/O)Nc3ccc(C(C)C)cc3)ccn2)c1`, the “% inhibition” value is recorded as 21%.

Consider `CCOc1ccccc1CN/C(=N\O)c1cccnc1OCC(C)C`, for which the “% inhibition” value was found to be 3%.

Regarding `COc1ccc(Oc2ncccc2/C(=N/O)NCc2cccs2)cc1`, the “% inhibition” value is recorded as 37%.

For `C[C@@H]1C(NCc2coc(-c3cccs3)n2)C[C@H]2C[C@@H]1C2(C)C` (stereo not given in full), the “% inhibition” value came to 62%.

In the case of `COc1ccccc1CNCc1coc(-c2ccc(Br)cc2)n1`, the “% inhibition” value is 3%.

As for `C#CCN(C)Cc1coc(-c2ccc(C)cc2)n1`, the “% inhibition” value is reported as -1%.

Take `CC(C)c1ccc(Oc2ncccc2/C(=N/O)NCc2c(F)cccc2F)cc1`: the “% inhibition” value is 100%.

With `Cc1ccc(/C(=N/O)NC2CCCC2)c(Oc2cc(Cl)ccc2Cl)n1`, the “% inhibition” value came to 100%.

Take `O/N=C(/c1ccnc(Oc2ccc(Cl)cc2)c1)N1CCCCCC1`: the “% inhibition” value worked out at 18%.

In the case of `CCOC(=O)c1cn(Cc2coc(-c3ccc(OCC)cc3)n2)nc1C(F)(F)F`, the “% inhibition” value is recorded as -15%.

As for `CN(Cc1cccnc1)Cc1coc(-c2cccc(F)c2)n1`, the “% inhibition” value is -1%.

As for `CCOc1ccc(Oc2nc(C)ccc2/C(=N/O)NCc2ccco2)cc1`, the “% inhibition” value is 6%.

`O/N=C(/c1cccnc1Oc1ccccc1OCc1ccccc1)N1CCOCC1`: the “% inhibition” value came to -16%.

As to `Cc1ccc(/C(=N/O)NC2CCC2)c(Oc2ccc3oc4ccccc4c3c2)n1`, the “% inhibition” value turned out to be 101%.

On to `CCC(C)(C)N/C(=N\O)c1ccnc(Oc2cccc(F)c2)c1`, for which the “% inhibition” value worked out at 1%.

As to `CSc1ccccc1Oc1ncccc1/C(=N/O)NCC1CC1`, the “% inhibition” value was 99%.

With `CCCN(Cc1coc(-c2cccs2)n1)CC1CC1`, the “% inhibition” value is recorded as 0%.

Regarding `COc1cc(-c2nc(CN3CCN(C)CC3)co2)cc(OC)c1OC`, the “% inhibition” value is on record as -2%.

Regarding `Cc1ccc(/C(=N/O)N2CCC(N(C)C)C2)c(Oc2cccc(F)c2)n1` (stereo not given), the “% inhibition” value was found to be 6%.

On to `CC1CCCN1/C(=N\O)c1ccc(Oc2ccc3oc4ccccc4c3c2)nc1` (stereo not given), for which the “% inhibition” value is listed as -6%.

Consider `Cc1cc(Oc2ccc(/C(=N/O)NC3CCc4ccccc43)cn2)cc(C(C)C)c1` (stereo not given), for which the “% inhibition” value is reported as 35%.

As for `COc1ccc(CN/C(=N\O)c2ccc(Oc3cccc(OC)c3)nc2)cc1`, the “% inhibition” value is on record as 10%.

With `CC(C)c1ccc(N/C(=N\O)c2ccnc(Oc3cccc(F)c3)c2)cc1`, the “% inhibition” value is -2%.

On to `CCOc1ccc(Oc2cc(/C(=N/O)NC3CCc4ccccc43)ccn2)cc1` (stereo not given), for which the “% inhibition” value was determined as 29%.

For the compound `Cc1cc(C)cc(Oc2ccc(/C(=N/O)NC3CCCC3)cn2)c1`, the “% inhibition” value stood at 98%.

For the compound `Cc1cccc(-c2nc(CNCC(F)(F)F)co2)c1`, the “% inhibition” value amounted to -2%.

With `Cc1ccc(/C(=N/O)NC2CC(C)CC(C)(C)C2)c(OCC(C)C)n1` (stereo not given), the “% inhibition” value was found to be 97%.

For the compound `Cc1ccc(/C(=N/O)NCCN2CCOCC2)c(Oc2ccc3ccccc3c2)n1`, the “% inhibition” value worked out at 15%.

With `COCC(C)N/C(=N\O)c1ccc(Oc2ccc(Cl)cc2)nc1` (stereo not given), the “% inhibition” value is recorded as 31%.

On to `Cc1ccc(-c2nc(CNC[C@@H]3CC[C@H]4C[C@@H]3C4(C)C)co2)cc1`, for which the “% inhibition” value worked out at 99%.

With `Cc1ccc(N(C)Cc2coc(-c3ccccc3Cl)n2)cc1`, the “% inhibition” value amounted to -9%.

For the compound `CN(Cc1coc(-c2cccc(F)c2)n1)Cc1cccc2ccccc12`, the “% inhibition” value is reported as -3%.

Turning to `O/N=C(\NCC1CCCCC1)c1ccc(Oc2c(F)c(F)cc(F)c2F)nc1`, the “% inhibition” value is reported as 40%.

For the compound `Cc1cc(C)cc(Oc2ccc(/C(=N/O)N3CCN(c4ccccc4)CC3)cn2)c1`, the “% inhibition” value came out at 9%.

In the case of `COc1cc(C)ccc1Oc1nc(C)ccc1/C(=N/O)NCc1cc(F)cc(F)c1`, the “% inhibition” value came to 98%.

For the compound `COc1ccccc1CN/C(=N\O)c1ccc(C)nc1OC1CCC1`, the “% inhibition” value is listed as 6%.

With `O/N=C(/c1ccc(Oc2cccc3cccnc23)nc1)N1CCN(c2ccccc2)CC1`, the “% inhibition” value is recorded as -27%.

With `Cc1ccc2cccc(Oc3cc(/C(=N/O)NC4CC(C)CC(C)(C)C4)ccn3)c2n1` (stereo not given), the “% inhibition” value amounted to 10%.

On to `CC(C)Oc1ccccc1Oc1ncccc1/C(=N/O)NCc1ccncc1`, for which the “% inhibition” value worked out at 7%.

In the case of `CN(/C(=N\O)c1cccnc1OCc1cccc(F)c1)C1CCCCC1`, the “% inhibition” value turned out to be -3%.

In the case of `CC1CCCCC1NCc1coc(-c2ccccc2Br)n1` (stereo not given), the “% inhibition” value is 11%.

Take `O/N=C(/c1ccnc(Oc2cccc3c2CCCC3)c1)N1CCSCC1`: the “% inhibition” value came out at 91%.

As for `CN(Cc1coc(-c2cccc3ccccc23)n1)C(C)(C)C`, the “% inhibition” value amounted to 7%.

As for `Clc1ccccc1-c1nc(CNCc2ccco2)co1`, the “% inhibition” value amounted to -7%.

`Cc1ccccc1-c1nc(CN(C)C2CCN(C)CC2)co1`: the “% inhibition” value is reported as 28%.

With `CCOc1ccccc1CN/C(=N\O)c1ccc(Oc2cc(C)cc(C)c2)nc1`, the “% inhibition” value is listed as 28%.

For `Cc1ccccc1-c1nc(CN2CCN(c3cccc(C(F)(F)F)c3)CC2)co1`, the “% inhibition” value was 14%.

For `N/C(=N\O)c1cccnc1Oc1ccc(F)c(Cl)c1`, the “% inhibition” value was found to be 10%.

As for `Cc1ccccc1CN/C(=N\O)c1cccnc1Oc1cccc(C)c1C`, the “% inhibition” value came to 85%.

Take `CCOc1ccccc1-c1nc(CN2CCN(c3ccc(C)cc3C)CC2)co1`: the “% inhibition” value was 7%.

Take `Cc1ccc(/C(=N/O)N2CCCCC2)c(Oc2cccc(F)c2)n1`: the “% inhibition” value was 16%.

As for `O/N=C(/c1cccnc1OCc1cccc(F)c1)N1CCN(c2ccccc2)CC1`, the “% inhibition” value was -1%.
